# The supplement of paper PMC10849652
# The full data set covers some 7,900 targets. This sample favours those with a hit. About 0.6% of all pairs of compound and target were hits. Unmarked numbers belong to inactive results.
# Experiments:
# Experiment in all cases: log2 fold change, soluble protein after heating vs DMSO (PISA); higher = thermal stabilisation; K562 cells, 10 uM, 30 min; active = over 0.2 and 3.5 SD of the protein, either way, in both replicates (recomputed)
# [1] = compound: CC1=C(C=C(C=C1)NC(=O)C2=CC(=CC=C2)C(C)(C)C#N)NC3=CC4=C(C=C3)N=CN(C4=O)C
# Procedure, shortened: (§1)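 Aliquots of K562 cells (2×10^6 cells/mL) treated with 10 μM compound for 30 min were heated for 3 min over 48°C-58°C. After pooling and extraction in PBS with 0.5% NP-40 at 4°C, soluble protein from a 21,000xg, 90 min spin was quantified by TMTpro 16plex LC-MS/MS with channel sums equalised. Thermal stability is expressed against control samples, from duplicates, as a log2 fold change.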
# [2] = compound: CC1=C(C=C(C=C1)NC(=O)C2=CC(=CC=C2)N(C)C)NC(=O)C3=CC=C(C=C3)O
# Procedure, shortened: as §1
# [3] = compound: CC1=CC=C(C=C1)SC2=C3C=C(SC3=CN=C2)C(=O)N
# Procedure, shortened: as §1
# [4] = compound: CC1=NC(=CC=C1)C2=C(N=C(N2)C(C)(C)C)C3=CC4=NC=CN=C4C=C3
# Procedure, shortened: as §1
# Nexturastat A = compound: CCCCN(Cc1ccc(C(=O)NO)cc1)C(=O)Nc1ccccc1 [Nexturastat A]
# Procedure, shortened: as §1
# vemurafenib = compound: CCCS(=O)(=O)Nc1ccc(F)c(C(=O)c2c[nH]c3ncc(-c4ccc(Cl)cc4)cc23)c1F [vemurafenib]
# Procedure, shortened: as §1
# [5] = compound: CCCS(=O)(=O)Nc1ccc(F)c(C(=O)c2c[nH]c3ncc(Cl)cc23)c1F
# Procedure, shortened: as §1
# [6] = compound: CCCc1cc(C)[nH]c(=O)c1CNC(=O)c1cc(-c2ccnc(N3CCN(C)CC3)c2)cc2c1cnn2C(C)C
# Procedure, shortened: as §1
# givinostat = compound: CCN(CC)Cc1ccc2cc(COC(=O)Nc3ccc(C(=O)NO)cc3)ccc2c1 [givinostat]
# Procedure, shortened: as §1
# barasertib = compound: CCN(CCCOc1ccc2c(Nc3cc(CC(=O)Nc4cccc(F)c4)[nH]n3)ncnc2c1)CCOP(=O)(O)O [barasertib]
# Procedure, shortened: as §1
# [7] = compound: CC[C@@H]1C(=O)N(C)c2cnc(Nc3ccc(C(=O)NC4CCN(C)CC4)cc3OC)nc2N1C1CCCC1
# Procedure, shortened: as §1
# volasertib = compound: CC[C@@H]1C(=O)N(C)c2cnc(Nc3ccc(C(=O)N[C@H]4CC[C@H](N5CCN(CC6CC6)CC5)CC4)cc3OC)nc2N1C(C)C [volasertib]
# Procedure, shortened: as §1
# [8] = compound: CC[C@H](C)N1C=C(C2=C(C=C(C=C21)C3=CN=C(C=C3)N4CCNCC4)C(=O)NCC5=C(C=C(NC5=O)C)C)C
# Procedure, shortened: as §1
# epoxomicin = compound: CC[C@H](C)[C@@H](C(=O)N[C@@H]([C@@H](C)O)C(=O)N[C@@H](CC(C)C)C(=O)[C@]1(CO1)C)NC(=O)[C@H]([C@@H](C)CC)N(C)C(=O)C [epoxomicin]
# Procedure, shortened: as §1
# [9] = compound: CCn1c(C(=O)N(C2CC2)C2CC2)cc2c3c(ncn3C)c(Nc3cc(C)n(C)n3)nc21
# Procedure, shortened: as §1
# [10] = compound: CCn1cc(-c2ccnc3[nH]c(-c4cccc(CN(C)C)c4)cc23)c(-c2ccc(NC(=O)N(C)C)cc2)n1
# Procedure, shortened: as §1
# [11] = compound: CN(C)CC(=O)Nc1ccc2[nH]c(=O)c3ccccc3c2c1
# Procedure, shortened: as §1
# rosiglitazone = compound: CN(CCOC1=CC=C(C=C1)C[C@H]2C(=O)NC(=O)S2)C3=CC=CC=N3 (racemic) [rosiglitazone]
# Procedure, shortened: as §1
# [12] = compound: CN1C2=C(C3=C1C(=O)N(N=C3)CC4=CC(=CC=C4)N)SC(=C2)S(=O)C
# Procedure, shortened: as §1
# [13] = compound: CN1CCC(CNc2ccc3ncc(-c4cccc(OC(F)(F)F)c4)n3n2)CC1
# Procedure, shortened: as §1
# Chain of UniProt O15347 (O15347 whole entry, looked up): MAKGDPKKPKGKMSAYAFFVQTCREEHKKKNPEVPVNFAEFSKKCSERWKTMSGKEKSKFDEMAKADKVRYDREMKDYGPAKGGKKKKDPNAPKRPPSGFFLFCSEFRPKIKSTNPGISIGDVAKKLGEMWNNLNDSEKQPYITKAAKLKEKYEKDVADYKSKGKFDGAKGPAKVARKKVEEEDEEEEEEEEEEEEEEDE
# Chain of UniProt P37268 (P37268 whole entry, looked up): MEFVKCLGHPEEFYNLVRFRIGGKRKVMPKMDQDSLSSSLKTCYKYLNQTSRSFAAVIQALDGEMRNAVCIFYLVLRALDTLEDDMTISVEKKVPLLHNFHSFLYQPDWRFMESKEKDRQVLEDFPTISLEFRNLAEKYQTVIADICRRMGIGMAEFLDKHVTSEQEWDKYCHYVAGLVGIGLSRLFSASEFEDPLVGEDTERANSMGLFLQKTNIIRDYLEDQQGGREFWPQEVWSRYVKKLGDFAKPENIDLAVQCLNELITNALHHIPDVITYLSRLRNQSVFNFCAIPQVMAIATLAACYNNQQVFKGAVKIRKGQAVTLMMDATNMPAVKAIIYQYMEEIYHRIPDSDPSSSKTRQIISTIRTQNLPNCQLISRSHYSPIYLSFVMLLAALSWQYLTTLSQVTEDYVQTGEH
# Chain of UniProt Q13907 (Q13907 whole entry, looked up): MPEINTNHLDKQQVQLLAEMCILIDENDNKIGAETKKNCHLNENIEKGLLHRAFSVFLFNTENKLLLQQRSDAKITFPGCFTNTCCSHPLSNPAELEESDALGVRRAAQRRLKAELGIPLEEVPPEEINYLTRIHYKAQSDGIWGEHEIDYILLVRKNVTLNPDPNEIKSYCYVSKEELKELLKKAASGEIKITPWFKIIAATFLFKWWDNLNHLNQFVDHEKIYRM
# Chain of UniProt P30519 (P30519 whole entry, looked up): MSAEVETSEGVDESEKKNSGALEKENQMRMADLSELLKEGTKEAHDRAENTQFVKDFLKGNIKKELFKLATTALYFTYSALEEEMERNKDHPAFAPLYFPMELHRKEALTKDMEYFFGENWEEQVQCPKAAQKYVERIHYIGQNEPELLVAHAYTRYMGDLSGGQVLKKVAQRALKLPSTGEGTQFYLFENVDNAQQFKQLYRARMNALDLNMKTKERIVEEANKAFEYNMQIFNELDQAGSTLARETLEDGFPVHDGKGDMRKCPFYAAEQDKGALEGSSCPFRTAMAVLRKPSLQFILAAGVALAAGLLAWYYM
# Chain of UniProt O00458 (O00458 whole entry, looked up): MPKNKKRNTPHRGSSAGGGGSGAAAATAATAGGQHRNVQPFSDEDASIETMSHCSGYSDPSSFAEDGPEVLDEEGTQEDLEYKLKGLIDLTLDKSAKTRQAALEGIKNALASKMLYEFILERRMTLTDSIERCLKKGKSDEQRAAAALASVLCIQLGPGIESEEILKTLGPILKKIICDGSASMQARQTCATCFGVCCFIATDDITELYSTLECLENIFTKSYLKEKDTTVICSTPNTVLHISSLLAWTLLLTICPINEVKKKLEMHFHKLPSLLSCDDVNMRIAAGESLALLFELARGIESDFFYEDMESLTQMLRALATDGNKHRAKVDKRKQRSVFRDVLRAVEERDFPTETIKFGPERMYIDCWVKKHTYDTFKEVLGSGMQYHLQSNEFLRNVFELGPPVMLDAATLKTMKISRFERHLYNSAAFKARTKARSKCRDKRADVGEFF
# Chain of UniProt Q06546 (Q06546 whole entry, looked up): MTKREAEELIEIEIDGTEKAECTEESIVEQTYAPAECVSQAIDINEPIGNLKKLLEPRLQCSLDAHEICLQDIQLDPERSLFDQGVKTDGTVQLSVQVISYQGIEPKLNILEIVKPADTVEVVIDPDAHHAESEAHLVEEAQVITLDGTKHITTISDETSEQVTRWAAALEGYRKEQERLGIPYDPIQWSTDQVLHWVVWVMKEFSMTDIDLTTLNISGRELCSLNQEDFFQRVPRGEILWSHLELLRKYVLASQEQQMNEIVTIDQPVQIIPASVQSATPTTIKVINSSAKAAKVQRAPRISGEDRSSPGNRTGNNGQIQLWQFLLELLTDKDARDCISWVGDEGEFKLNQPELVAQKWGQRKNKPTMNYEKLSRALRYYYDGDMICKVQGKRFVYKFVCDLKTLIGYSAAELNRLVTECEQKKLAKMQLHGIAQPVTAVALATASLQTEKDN
# Chain of UniProt P16278 (P16278 whole entry, looked up): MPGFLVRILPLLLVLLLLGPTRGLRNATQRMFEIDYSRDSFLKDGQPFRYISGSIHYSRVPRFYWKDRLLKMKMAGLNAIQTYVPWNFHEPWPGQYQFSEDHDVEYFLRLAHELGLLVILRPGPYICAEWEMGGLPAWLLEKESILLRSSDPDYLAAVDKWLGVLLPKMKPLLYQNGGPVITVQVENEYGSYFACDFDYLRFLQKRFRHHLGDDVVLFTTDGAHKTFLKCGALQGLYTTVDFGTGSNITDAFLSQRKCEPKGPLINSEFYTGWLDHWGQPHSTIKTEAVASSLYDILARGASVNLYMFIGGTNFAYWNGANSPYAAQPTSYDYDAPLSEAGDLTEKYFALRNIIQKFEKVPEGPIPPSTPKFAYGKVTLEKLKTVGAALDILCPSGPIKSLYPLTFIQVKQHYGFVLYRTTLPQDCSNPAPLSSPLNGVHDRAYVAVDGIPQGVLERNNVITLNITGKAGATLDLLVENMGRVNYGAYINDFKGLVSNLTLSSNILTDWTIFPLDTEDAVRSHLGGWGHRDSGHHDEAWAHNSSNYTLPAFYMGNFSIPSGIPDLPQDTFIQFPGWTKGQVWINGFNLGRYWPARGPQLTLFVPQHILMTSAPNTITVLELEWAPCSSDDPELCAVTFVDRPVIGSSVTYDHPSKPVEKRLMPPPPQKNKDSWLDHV
# Chain of UniProt O76003 (O76003 whole entry, looked up): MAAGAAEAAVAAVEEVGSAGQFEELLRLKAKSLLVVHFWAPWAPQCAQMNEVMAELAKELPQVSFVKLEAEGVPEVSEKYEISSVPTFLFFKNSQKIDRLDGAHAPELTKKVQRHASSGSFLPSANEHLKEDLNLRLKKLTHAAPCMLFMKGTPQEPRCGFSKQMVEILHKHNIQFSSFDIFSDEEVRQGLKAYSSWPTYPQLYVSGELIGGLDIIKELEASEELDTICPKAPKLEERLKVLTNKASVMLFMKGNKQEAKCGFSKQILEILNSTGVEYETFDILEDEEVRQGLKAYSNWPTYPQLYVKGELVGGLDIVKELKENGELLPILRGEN
# Chain of UniProt Q9UJ14 (Q9UJ14 whole entry, looked up): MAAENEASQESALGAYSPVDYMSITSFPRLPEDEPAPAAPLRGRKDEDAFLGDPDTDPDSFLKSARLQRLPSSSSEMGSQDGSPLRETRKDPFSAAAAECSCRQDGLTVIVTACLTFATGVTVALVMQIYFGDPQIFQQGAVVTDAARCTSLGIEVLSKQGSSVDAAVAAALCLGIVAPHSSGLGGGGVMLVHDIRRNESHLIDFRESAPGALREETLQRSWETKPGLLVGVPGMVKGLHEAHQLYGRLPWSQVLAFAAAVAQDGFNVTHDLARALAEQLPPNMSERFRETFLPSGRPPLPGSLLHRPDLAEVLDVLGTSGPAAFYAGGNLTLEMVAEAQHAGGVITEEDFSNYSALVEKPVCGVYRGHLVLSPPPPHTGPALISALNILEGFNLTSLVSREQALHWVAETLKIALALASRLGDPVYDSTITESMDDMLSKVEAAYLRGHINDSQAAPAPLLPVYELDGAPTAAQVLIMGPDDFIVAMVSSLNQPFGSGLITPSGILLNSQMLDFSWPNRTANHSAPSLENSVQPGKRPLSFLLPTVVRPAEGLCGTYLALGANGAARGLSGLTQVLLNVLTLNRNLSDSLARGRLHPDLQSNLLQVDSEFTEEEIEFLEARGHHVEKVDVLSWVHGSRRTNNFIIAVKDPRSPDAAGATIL
# Chain of UniProt Q03014 (Q03014 whole entry, looked up): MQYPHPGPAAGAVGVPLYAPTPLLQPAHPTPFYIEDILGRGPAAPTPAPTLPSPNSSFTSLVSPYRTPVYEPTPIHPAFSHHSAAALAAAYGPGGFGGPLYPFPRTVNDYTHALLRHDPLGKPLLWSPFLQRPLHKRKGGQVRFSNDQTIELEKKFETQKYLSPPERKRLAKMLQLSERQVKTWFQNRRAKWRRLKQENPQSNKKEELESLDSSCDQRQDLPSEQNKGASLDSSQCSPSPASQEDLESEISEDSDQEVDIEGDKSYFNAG
# Chain of UniProt P54803 (P54803 whole entry, looked up): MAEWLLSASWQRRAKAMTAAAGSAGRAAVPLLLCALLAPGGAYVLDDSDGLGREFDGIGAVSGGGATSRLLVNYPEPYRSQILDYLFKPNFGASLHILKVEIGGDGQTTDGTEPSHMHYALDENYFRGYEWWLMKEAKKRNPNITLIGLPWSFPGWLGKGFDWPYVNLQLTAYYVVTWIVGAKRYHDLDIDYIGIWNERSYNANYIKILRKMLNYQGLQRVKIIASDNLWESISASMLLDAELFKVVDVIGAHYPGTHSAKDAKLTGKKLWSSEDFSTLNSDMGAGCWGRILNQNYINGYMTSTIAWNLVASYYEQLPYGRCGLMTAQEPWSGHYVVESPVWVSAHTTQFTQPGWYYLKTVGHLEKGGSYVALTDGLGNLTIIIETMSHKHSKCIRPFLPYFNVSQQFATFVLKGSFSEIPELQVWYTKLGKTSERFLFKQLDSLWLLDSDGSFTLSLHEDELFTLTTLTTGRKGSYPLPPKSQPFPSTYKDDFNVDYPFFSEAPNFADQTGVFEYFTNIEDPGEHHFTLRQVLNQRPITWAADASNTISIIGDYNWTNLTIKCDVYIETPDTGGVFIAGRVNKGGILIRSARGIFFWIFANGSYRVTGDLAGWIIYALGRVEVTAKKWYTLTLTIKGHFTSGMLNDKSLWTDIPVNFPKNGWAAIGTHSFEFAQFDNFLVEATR
# Chain of UniProt Q96HJ9 (Q96HJ9 whole entry, looked up): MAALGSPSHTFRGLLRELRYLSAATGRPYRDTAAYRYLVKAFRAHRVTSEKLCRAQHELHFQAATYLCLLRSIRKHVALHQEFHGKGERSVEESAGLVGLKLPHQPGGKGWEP
Target,log2 fold change [1],log2 fold change [2],log2 fold change [3],log2 fold change [4],log2 fold change (Nexturastat A),log2 fold change (vemurafenib),log2 fold change [5],log2 fold change [6],log2 fold change (givinostat),log2 fold change (barasertib),log2 fold change [7],log2 fold change (volasertib),log2 fold change [8],log2 fold change (epoxomicin),log2 fold change [9],log2 fold change [10],log2 fold change [11],log2 fold change (rosiglitazone),log2 fold change [12],log2 fold change [13]
GMEB1 (UniProt Q9Y692),0.088,0.041,0.04,0.014,-0.041,-0.048,0.154,0.047,0.058,0.008,-0.071,-0.281 (active),0.039,0.059,-0.056,-0.05,-0.045,0.096,-0.07,-0.014
HMOX2 (UniProt P30519),0,-0.06,0.036,-0.019,-0.023,0.034,0.012,0.097,0.015,0.042,-0.015,-0.251 (active),0.074,0.009,-0.054,-0.069,0.008,0.012,0.011,0.054
FDFT1 (UniProt P37268),-0.008,0.01,0.063,-0.034,0.01,0,0.092,0.1,-0.018,0.009,-0.067,-0.151,-0.01,0.06,-0.017,-0.06,0.003,-0.024,-0.059,0.067
H2AFX (UniProt P16104),-0.088,-0.006,-0.231,-0.073,0.754,-0.232,0.329,0.1,0.328,-0.11,0.002,0.214,-0.096,-0.237,-0.01,0.279,-0.213,-0.101,0.501,0.082
IDI1 isoform 2 (UniProt Q13907),-0.017,-0.007,-0.015,0.003,-0.082,0.005,-0.029,-0.185,-0.219,0.024,0.055,0.127,-0.05,-0.079,-0.008,-0.081,-0.065,-0.01,-0.004,-0.005
IFRD1 (UniProt O00458),0.123,0.033,0.098,-0.04,-0.103,0.001,0.058,-0.111,-0.154,-0.079,0.107,-0.015,-0.14,0.053,0.019,-0.016,-0.143,0,-0.097,0.297
HMGB3 (UniProt O15347),-0.012,0,0.006,0.011,-0.014,-0.083,0.011,0.202,-0.016,-0.008,-0.182,0.064,0.053,-0.007,0.015,-0.021,-0.022,0,-0.039,0.015
FNTB (UniProt P49356),0.032,-0.058,0,0,-0.041,0.011,-0.052,0.029,-0.083,-0.034,0.948 (active),0.707 (active),0.01,0.044,-0.006,-0.212,0.02,0.062,-0.055,-0.088
FMC1 (UniProt Q96HJ9),-0.036,-0.029,0.027,0.004,-0.038,-0.065,0.014,-0.074,-0.051,0.022,0.04,0.102,-0.039,0.059,-0.102,0.046,-0.057,0.044,-0.01,-0.02
GLB1 (UniProt P16278),-0.051,-0.026,-0.033,-0.038,0.086,-0.017,-0.007,0.003,0.002,-0.027,-0.707 (active),-1.11 (active),0.007,-0.01,0.038,0.057,0.002,-0.023,0.037,-0.751 (active)
HHEX (UniProt Q03014),-0.03,0.045,-0.009,-0.055,0.05,-0.081,0,0.026,-0.026,-0.003,0.027,0.07,0.053,0.164,0.019,0.05,0.234,-0.029,0.117,-0.023
GALC (UniProt P54803),0.002,-0.032,0,-0.013,0.012,-0.03,-0.03,-0.049,0.036,0.002,-0.275 (active),-0.959 (active),-0.009,0.042,0.012,0.096,0.01,-0.006,-0.011,-0.403 (active)
GGT7 (UniProt Q9UJ14),-0.125,0,0.07,-0.008,0.032,0.112,-0.011,0.033,0.019,0.061,0.029,-0.063,-0.069,0.079,-0.013,-0.124,0.081,0.005,0.02,0.023
GABPA (UniProt Q06546),-0.007,-0.011,0.064,0.039,0.008,0.062,0.09,-0.004,0.17,0.022,-0.017,-0.304 (active),0.079,0.007,-0.083,-0.07,0.037,0.076,-0.026,-0.174
GLRX3 (UniProt O76003),0.007,-0.033,0.02,0.028,-0.049,0.024,0.139,0.014,0.01,0.054,-0.164,-0.331 (active),0.066,0.018,0.027,-0.025,-0.011,0.014,-0.03,-0.03
HPCAL1 (UniProt P37235),-0.022,0.012,0.048,0.032,-0.092,-0.017,0.005,-0.076,-0.041,0.019,-0.076,-0.065,-0.028,0.048,0.003,0.039,0.019,0.005,-0.029,-0.032
